Bioassay records: PubChem BioAssay, National Center for Advancing Translational Sciences (NCATS)
G9a inh: blocks human histone lysine methyltransferase G9a; Q96KQ7; G9a H3K9 monomethylation, AlphaScreen, 2 h; Potency, µM (titrated, usually from 102 µM), without a hit: at the highest dose activity, negative = inhibition, usual class: inhibitors; 350,000 compounds, 8.8% hits; note: % is set by controls: 0 for no effect and ±100 for the full control effect; nearly all actives have a fitted effect of over 75% in size
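AlphaScreen detection with an anti-monomethyl H3K9 antibody quantified product after a 2 h room-temperature reaction containing 500 nM biotinylated H3K9 peptide, 20 µM SAM and 20 nM enzyme, which had been preincubated 15 min with compound.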
JMJD2A Tudor inh: blocks the human JMJD2A Tudor domain | AID 504339 | 390,000 compounds, 4.4% hits | AlphaScreen JMJD2A-Tudor / H3K4me3 peptide binding | Potency, µM (highest dose often 114 µM), inactives show at the top dose activity change, negative = inhibition, hits mostly inhibitors; note: % is set by controls: 0 for no effect and ±100 for the full control effect; nearly all actives have a fitted effect of over 50% in size
Target sequence (O75164 whole entry, looked up, the tested form may be a part): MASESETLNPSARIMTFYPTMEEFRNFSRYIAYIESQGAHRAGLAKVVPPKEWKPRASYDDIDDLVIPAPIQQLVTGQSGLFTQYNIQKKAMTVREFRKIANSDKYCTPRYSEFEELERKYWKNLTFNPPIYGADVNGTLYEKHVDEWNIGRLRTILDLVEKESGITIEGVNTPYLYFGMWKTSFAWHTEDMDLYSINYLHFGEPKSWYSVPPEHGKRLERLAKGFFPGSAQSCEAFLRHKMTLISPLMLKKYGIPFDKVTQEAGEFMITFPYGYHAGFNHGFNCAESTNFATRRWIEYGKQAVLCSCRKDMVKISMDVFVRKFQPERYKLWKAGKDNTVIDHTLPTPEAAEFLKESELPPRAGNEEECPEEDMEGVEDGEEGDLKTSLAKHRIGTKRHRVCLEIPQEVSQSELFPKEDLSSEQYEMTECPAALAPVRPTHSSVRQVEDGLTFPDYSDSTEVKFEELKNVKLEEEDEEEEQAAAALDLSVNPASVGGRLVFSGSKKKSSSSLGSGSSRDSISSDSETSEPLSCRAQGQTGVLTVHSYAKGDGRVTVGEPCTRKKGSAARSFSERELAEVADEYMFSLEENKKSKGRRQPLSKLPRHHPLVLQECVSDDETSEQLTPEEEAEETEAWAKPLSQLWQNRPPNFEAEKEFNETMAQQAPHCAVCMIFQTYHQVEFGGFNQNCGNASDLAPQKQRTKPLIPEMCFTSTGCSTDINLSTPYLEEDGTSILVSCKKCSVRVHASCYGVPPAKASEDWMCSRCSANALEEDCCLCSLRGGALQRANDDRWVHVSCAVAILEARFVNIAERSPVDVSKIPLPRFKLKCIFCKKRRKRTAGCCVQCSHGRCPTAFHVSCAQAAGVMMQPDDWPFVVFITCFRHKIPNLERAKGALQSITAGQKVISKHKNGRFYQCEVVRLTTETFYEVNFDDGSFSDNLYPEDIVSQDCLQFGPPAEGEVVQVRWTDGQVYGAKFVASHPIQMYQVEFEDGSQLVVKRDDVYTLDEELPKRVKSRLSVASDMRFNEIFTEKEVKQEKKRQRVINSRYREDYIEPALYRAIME
GLS inhibitor: inhibitors of human glutaminase (GLS) | O94925 | GLS enzymatic activity, qHTS titration | Potency, µM (top dose mostly 45.5 µM), without a hit: at the highest dose activity change, negative = inhibition, actives largely listed as inhibitors | 410,000 compounds, 0.21% hits | AID 624170; note: % is set by controls: 0 for no effect and ±100 for the full control effect
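Glutamate formation by hKGA was monitored fluorometrically using coupled glutamate oxidase, HRP and Amplex Red. Substrate was added as 1 mM L-glutamine solution; incubation was 30 min at RT after an initial read.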
HP1b chromo inh: HP1-beta chromodomain-methylated histone interaction inhibition. AlphaScreen HP1-beta / biotin-H3K9me3 peptide binding. Potency, µM (series often up to 114 µM), inactives show at the top dose activity change, negative = inhibition, actives largely listed as inhibitors. 390,000 compounds, 0.56% hits. AID 540317; note: nearly all actives have a fitted effect of over 70% in size
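AlphaScreen: HP1-beta (50 nM) preformed 30 min with biotin-H3(1-18)K9me3 peptide (50 nM) in PBS pH 7.4, 0.01% Tween-20. Compound added for 30 min at RT, then streptavidin donor/nickel chelate acceptor beads (10 ug/mL) for 30 min.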
BAZ2B block: BAZ2B (human) inhibition; AID 504333; Potency, µM (series often up to 114 µM), for the others: at the top dose activity change, negative = inhibition, actives largely listed as inhibitors; AlphaScreen BAZ2B-H3K14Ac peptide displacement; 360,000 compounds, 4.4% hits; Q9UIF8; note: % is set by controls: 0 for no effect and ±100 for the full control effect; nearly all actives have a fitted effect of over 60% in size
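AlphaScreen displacement of biotin-H3(5-23)K14Ac peptide (50 nM final) from BAZ2B (50 nM final) in PBS pH 7.4, 0.01% Tween-20; complex preformed 30 min RT, then compounds (top 110 uM) 30 min RT, beads 20 min dark.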
The depositor's hits bear a star; ? = inconclusive; . = not tested or not shown; ! = a repeat was not active; [ ] = remark or other dose. Shown are actives, neighbours in structure and some others; about 10% of the full set was active somewhere. Calls come from the whole dose curve; as a rule, active = well fitted curve in the direction sought with a large enough effect; inconclusive = small, poorly fitted or top-dose-only effect, or another doubt; inactive = no such curve, though single readings can be large; an effect the other way counts as inactive or inconclusive. Potency is the fitted concentration of half-maximal effect.

SMILES | G9a inh | JMJD2A Tudor inh | GLS inhibitor | HP1b chromo inh | BAZ2B block
NC(=O)c1nsc(C(=O)N(CC(=O)NC2CCCC2)Cc2ccc3c(c2)OCO3)c1N | -6% | 3% | -18% | 32% | 0%
Cc1cc(O)cc(O)c1/C=N/NC(=O)c1ccc2c(c1)OCCO2 | . | . | 27% | . | .
COC(=O)c1ccc(NC(=O)CC(=O)Nc2ccc(C(=O)OC)cc2)cc1 | 10% | ? | -3% | 30% | 7%
O=C(NCc1ccco1)/C(=C/c1cccc(C(F)(F)F)c1)c1nc2ccccc2[nH]1 | 19%[59 µM] | -25% | 6% | 13% | -29%
CCCCN1C(=O)C2(NNc3ccccc3O2)c2ccccc21 (centres undefined) | ? | ? | 16% | -23% | 45µM*
O=C(NCCCN1CCCC1=O)c1ccc2c(=O)n(-c3ccc(F)cc3)c(=S)[nH]c2c1 | 32µM* | . | . | . | -15%
CCOC(=O)c1sc(N)c(C(=O)Nc2ccccc2)c1C | 10µM* | -20% | -13% | ? | -19%
O=C(c1cccc(F)c1)N1CCN(Cc2ccc3c(c2)OCO3)CC1 | 2%[0.501 µM] | 1µM* | 4% | ? | 50µM*
COc1ccc(S(=O)(=O)Nc2ccc(-c3ccc4nncn4n3)cc2)c(OC)c1 | 10µM* | -15% | 4% | ? | 4%
CSc1ccccc1C(=O)NC1CCSc2ccccc21 (centres undefined) | 40µM* | -26% | 0% | 5% | -9%
CCOc1ccc(-c2csc(NC(=O)c3cccc(N4C(=O)CCC4=O)c3)n2)cc1 | 12% | 0% | 14% | 0% | -17%
CCCCCC(=O)NC(NC(=S)N1CCOCC1)C(Cl)(Cl)Cl (centres undefined) | 6%[59 µM] | 1% | 15% | 38% | 1%
O=C(CC1CCCCC1)NCc1ccccn1 | -27%[12.7 µM] | -9% | 0% | 30% | -5%
O=C(Cn1c(=O)sc2ccccc21)Nc1ccc(O)cc1 | -5%[59 µM] | -6% | 5% | 17% | -10%
CCCc1cc(=O)[nH]c(Nc2ccc(N3CCCCC3)cc2)n1 | 8.9µM* | 50µM* | 63% | ? | 50µM*
O=C(NCc1ccco1)c1cc([N+](=O)[O-])ccc1Cl | . | 9% | ? | 33% | -12%
CCOc1ccc(C2C(=O)N(C3CCCCC3)CC(=O)N2Cc2ccccc2OC)cc1OC (centres undefined) | 14%[59 µM] | -19% | 0% | 6% | -5%
CC1CCN(CC[C@H]2CCCN2S(=O)(=O)c2cccc(O)c2)CC1 | 25µM*! | -14% | 5% | 53% | 4%
COc1ccc(NC(=O)CN(C)C(=O)c2cc3c(s2)CCCCC3)cc1 | ? | -3% | 4% | 9% | -16%
CNc1ccnc(-c2cccc(NS(C)(=O)=O)c2)n1 | 2%[0.501 µM] | . | . | . | .
C/C(=N\N=c1/sc2ccccc2n1C)c1ccc(N2CCOCC2)cc1 | 7.9µM* | -24% | 1% | -19% | -35%
Cc1cccc(OCC(O)CN2CC3(C)CC2CC(C)(C)C3)c1 (centres undefined) | 28µM* | 18µM* | 15% | -34% | ?
COc1cccc(CNC(=O)c2ccc(CS(=O)Cc3ccc(Cl)cc3)o2)c1 (centres undefined) | -3%[59 µM] | -6% | 7% | 43% | -25%
O=C(CCN1C(=O)/C(=C/C=C/c2ccccc2)SC1=S)Nc1nccs1 | 5% | -12% | 6% | 2% | -4%
CCOCCCn1c(=NC(=O)c2cccs2)c(C#N)cc2c(=O)n3cccc(C)c3nc21 | 71µM* | -20% | -5% | 24% | -7%
SMILES | G9a inh | JMJD2A Tudor inh | GLS inhibitor | HP1b chromo inh | BAZ2B block
CC(C)c1ccccc1-n1c(SCc2cc(=O)oc3ccc4ccccc4c23)nnc1-c1cccnc1 | ? | ? | 10% | 11% | ?
CCOCCOC(=O)c1cccc(NC(=O)OCC)c1 | 6% | 0% | 1% | 24% | -3%
Cc1cc(C)n(CC(C)C(=O)O)n1 (centres undefined) | . | -13% | 18% | 8% | 79µM*
Cc1cc(C)cc(NC(=O)Nc2cnccn2)c1 | . | -5% | 1% | 31% | -5%
COCCN1CCN(Cc2nc(Cc3ccc(OC)c(OC)c3)no2)CC1 | -30% | -6% | 0% | 25% | -15%
CC=CC1=C(C(=O)O)N2C(=O)[C@H](NC(=O)[C@H](N)c3ccc(O)cc3)[C@@H]2SC1 | ? | . | 24% | . | .
O=C(NCCCN1CCOCC1)c1ccc2c(=O)n(CCc3ccccc3)c(=O)[nH]c2c1 | -2%[12.7 µM] | -12% | -2% | 10% | 7%
CCN(CC)C(=O)c1sc2nc(N3CCOCC3)c3c(c2c1N)CCCC3 | 8.9µM* | ? | -19% | 7% | -4%
COc1ccc(OC)c(S(=O)(=O)N2Cc3ccccc3CC2C(=O)Nc2ccc(C(C)=O)cc2)c1 (centres undefined) | -11%[59 µM] | -24% | 4% | -4% | -17%
CCOC(=O)c1[nH]c2ccc(Cl)cc2c1NC(=O)/C=C/c1ccc2c(c1)OCO2 | 51%[59 µM] | -9% | 2% | 35% | -7%
Cc1cc(C)n(Cc2n[nH]c(=S)n2Cc2ccccc2)n1 | 16µM* | 22µM* | -1% | 44% | -5%
Cc1ccccc1N1C(=O)c2sc3nc4c(c(=O)n3c2C1=O)CCC4 | 8.9µM* | ? | 3% | -49% | 5%
COc1ccc(CN(C(=O)c2ccccc2F)C2CCS(=O)(=O)C2)cc1 (centres undefined) | -5%[59 µM] | -9% | -13% | 6% | -6%
COc1ccccc1-c1sc2cc3c(cc2c1-c1ccc2c(c1)OCO2)OCO3 | 8%[0.501 µM] | -35% | -6% | 38% | 79µM*
COc1cccc(Cn2nnc(C(=O)NCc3ccc(Cl)cc3Cl)c2N)c1 | -8%[59 µM] | 0% | 2% | 6% | -4%
CCCCCCn1c(-c2cccs2)n[nH]c1=S | 5.6µM* | 28µM* | 2% | -15% | -23%
CCOc1ccc(OCC(=O)Nc2cc3c(cc2C(=O)O)OCCCO3)cc1 | 14µM* | -17% | 3% | 36% | 2%
CCn1c(-c2cccn(Cc3ccccc3)c2=O)n[nH]c1=S | 32µM* | ? | 7% | 18% | -2%
CCOc1ccc(N2C(=O)CC(Sc3ccccc3C(=O)O)C2=O)c([N+](=O)[O-])c1 (centres undefined) | 1.4µM* | ? | 4% | 2% | 63µM*
CCN(CC)S(=O)(=O)c1ccc(N/N=C/c2ccc(O)cc2O)nc1 | 17%[59 µM] | -28% | 2% | 37% | 25µM*
Cc1sc(NC(=O)C2CCCO2)c(C#N)c1C (centres undefined) | ? | -20% | 22% | -7% | -27%
